ATXN2 expr inh: inhibitors of ATXN2 expression; HEK-293 ATXN2-luciferase reporter, luminescence, 24 h; Potency, µM (titrated, usually from 57 µM), without a hit: top-dose activity change, negative = inhibition, usual class: inhibitors; actives 0.72% (n = 360,000); AID 1745845; note: % is set by controls: 0 for no effect and ±100 for the full control effect; nearly all actives have a fitted effect of over 55% in size
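qHTS (up to 57 uM final) was run with 24 h compound exposure of reporter cells at 37 °C. Each well was multiplexed: SteadyGlo luminescence measured ATXN2-luciferase expression after a fluorogenic Gly-Phe-AFC viability readout (25 uM final).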
RORgamma inh: ROR gamma (mouse) transcription inhibition; actives 5.4% (n = 310,000); AID 2551; Potency, µM (highest dose often 53.6 µM), for the others: top-dose activity change, negative = inhibition, most hits filed as inhibitors; Drosophila S2 Gal4-RORgamma UAS-luciferase reporter, 20 h; P51450; note: % is set by controls: 0 for no effect and ±100 for the full control effect; nearly all actives have a fitted effect of over 60% in size
Target sequence (P51450 whole entry, looked up, the tested form may be a part): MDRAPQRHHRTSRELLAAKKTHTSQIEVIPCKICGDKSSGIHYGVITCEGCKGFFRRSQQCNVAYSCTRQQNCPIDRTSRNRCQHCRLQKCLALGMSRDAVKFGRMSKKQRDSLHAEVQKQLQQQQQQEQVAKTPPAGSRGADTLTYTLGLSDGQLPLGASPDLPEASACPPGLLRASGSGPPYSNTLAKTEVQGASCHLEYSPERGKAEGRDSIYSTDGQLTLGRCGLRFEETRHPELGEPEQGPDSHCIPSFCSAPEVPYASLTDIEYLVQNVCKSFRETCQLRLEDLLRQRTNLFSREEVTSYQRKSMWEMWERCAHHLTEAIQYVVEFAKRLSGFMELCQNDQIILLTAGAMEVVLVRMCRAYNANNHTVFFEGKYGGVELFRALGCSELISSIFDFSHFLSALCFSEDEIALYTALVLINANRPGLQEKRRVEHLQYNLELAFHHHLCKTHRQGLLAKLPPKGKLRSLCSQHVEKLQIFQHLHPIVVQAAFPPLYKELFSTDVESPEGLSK
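Luminescence from a UAS-regulated Photinus luciferase reporter in stably transfected Drosophila Schneider cells is measured; decreased signal marks ROR gamma inhibition. Fusion expression is induced by 700 uM copper sulfate for 20 hr.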
HepG2 tox-1: counter-screen for TGF-b inhibitors: cytotoxicity in HepG2 cells; HepG2 CAGA-GFP viability, ATP luminescence, 18 h; Potency, µM (doses to about 46.1 µM), for inactives: top-dose activity change, negative = cytotoxicity, hits mostly cytotoxic; actives 0.76% (n = 410,000); AID 588856
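CellTiter-Glo luminescence gave cytotoxicity after 18 hours at 37 degrees C. The cells were HepG2 CAGA-GFP in 1% FBS DMEM, stimulated with 500 pg/mL TGF-beta after compound addition. %Activity was normalised to no-cell wells (complete cell-killing) and DMSO (no toxicity), and curves were fitted and classified.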
S2 tox: cell viability loss in ATXN counter-screen; AID 651635; actives 0.49% (n = 400,000); Potency, µM (highest dose often 56.7 µM), most hits filed as cytotoxic; S2 cells (HEK-293 line with an ATXN2-luciferase reporter) viability, CellTiter-Fluor protease fluorescence, 24 h; note: nearly all actives have a fitted effect of over 40% in size
VP16 counter: counter-screen for ROR gamma inhibitors: Gal4-VP16 reporter. Drosophila S2 Gal4-VP16 UAS-luciferase, luminescence, 20 h. Potency, µM (highest dose often 53.6 µM), inactives show at the highest dose activity, negative = inhibition, actives largely listed as inhibitors. actives 3.5% (n = 310,000). AID 2546;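 note: Gal4-VP16 expression switched on by copper sulfate through the metallothionein promoter; % is set by controls: 0 for no effect and ±100 for the full control effect; nearly all actives have a fitted effect of over 50% in size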
TGFb SMAD3 inh: TGF-b pathway inhibition; actives 1.2% (n = 410,000); Potency, µM (highest dose often 46.1 µM), for inactives: at the top dose activity, negative = inhibition, actives largely listed as inhibitors; AID 588855; HepG2 CAGA-GFP TGF-b/SMAD3 reporter, GFP fluorescence, 18 h; TGF-beta stimulated, 500 pg/mL final; note: % is set by controls: 0 for no effect and ±100 for the full control effect; nearly all actives have a fitted effect of over 65% in size
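Cell-based qHTS in HEPG2 carrying a CAGA-GFP Smad reporter; compounds added before 500 pg/mL final TGF-beta, 18 h incubation at 37 degrees C, GFP fluorescence quantified per cell by imaging cytometry.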
TGFb confirm: confirmation of TGF-b signaling inhibitors in HepG2 reporter cells; Potency, µM (highest dose often 46.1 µM), inactives show top-dose activity, negative = inhibition, usual class: inhibitors; shares compounds with TGFb SMAD3 inh; HepG2 CAGA-GFP TGF-b reporter, GFP fluorescence, 18 h; cells stimulated with TGF-beta, 500 pg/mL; AID 720534; actives 63% (n = 1,600); note: % is set by controls: 0 for no effect and ±100 for the full control effect; nearly all actives have a fitted effect of over 65% in size
HepG2 tox-2: counter-screen for TGF-b inhibitors: cytotoxicity in HepG2 cells | shares compounds with TGFb SMAD3 inh | HepG2 CAGA-GFP viability, ATP luminescence, 18 h; cells stimulated with TGF-beta, 500 pg/mL | Potency, µM (series often up to 46.1 µM), for inactives: at the highest dose activity, negative = cytotoxicity, most hits filed as inhibitors | actives 27% (n = 1,600) | AID 720535; note: % is set by controls: 0 for no effect and ±100 for the full control effect; nearly all actives have a fitted effect of over 70% in size
CCL64 TGFb inh: orthogonal confirmation of TGF-b inhibitors in CCL64 cells. shares compounds with TGFb SMAD3 inh. CCL64 CAGA-GFP reporter, TGF-b stimulated, GFP fluorescence, 18 h. Potency, µM (titrated, usually from 46.1 µM), inactives show at the highest dose activity, negative = inhibition, hits mostly inhibitors. actives 41% (n = 1,600); note: nearly all actives have a fitted effect of over 65% in size
TGFb COP inh: validation of TGF-b inhibitors in HepG2 COP promoter reporter; actives 3% (n = 1,600); HepG2 COP-GFP TGF-b reporter, GFP fluorescence, 18 h; cells stimulated by added recombinant TGF-beta; Potency, µM (doses to about 46.1 µM), for the others: top-dose activity, negative = inhibition, actives largely listed as inhibitors; shares compounds with TGFb SMAD3 inh; note: nearly all actives have a fitted effect of over 70% in size
Starred values were filed as active, the others as inactive; i = inactive; ? = inconclusive; · = no result shown; [ ] = dose if it differs, or a comment. Sampled rows, rich in hits. Any-hit rate of the full collection: about 6.3%. Calls come from the whole dose curve; as a rule, active = well fitted curve in the direction sought with a large enough effect; inconclusive = small, poorly fitted or top-dose-only effect, or another doubt; inactive = no such curve, though single readings can be large; an effect the other way counts as inactive or inconclusive. Potency is the fitted concentration of half-maximal effect.

SMILES | ATXN2 expr inh | RORgamma inh | HepG2 tox-1 | S2 tox | VP16 counter | TGFb SMAD3 inh | TGFb confirm | HepG2 tox-2 | CCL64 TGFb inh | TGFb COP inh
O=C(NCC(c1ccco1)N1CCCCC1)c1ccc(COc2ccc(Cl)cc2)cc1 (configuration not stated) | ? | · | -24.7% | ? | · | 12.6µM* | 16.4µM* | ? | 16.4µM* | 72.7%
Cc1ccccc1NC1=NCC(c2ccc([N+](=O)[O-])cc2)S1 (configuration not stated) | -35.9% | ? | -0.2% | ? | 22.4µM* | 4.47µM* | 13µM* | ? | 8.2µM* | 65.2%
COc1ccc(Cc2nnc(SCC(=O)NCc3ccco3)o2)cc1 | 19.8% | 6.0% | -3.3% | i | ? | 0.0% | · | · | · | ·
Oc1ccccc1-c1nc2cnccn2c1Nc1ccc2c(c1)OCCO2 | -17.1% | 10.9% | -3.6% | i | 8.0% | ? | ? | -2.0% | ? | 0.0%
Cc1ccc(OCCNC(=O)[C@H]2O[C@@H](n3cnc4c(N)ncnc43)[C@H](O)[C@@H]2O)cc1C | -27.7% | · | -20.8% | i | · | ? | ? | -9.9% | -1.8% | -20.4%
Nc1cc2[nH]c(=O)c3ccccc3c2cc1Br | 1.5% | · | -20.8% | i | · | 0.316µM* | ? | 1.46µM* | 7.1% | 59.2%
COc1cccc(-c2nnc(NC(=O)CCS(=O)(=O)c3ccc(C)cc3)o2)c1 | 8.3% | · | -17.4% | ? | · | -28.6% | · | · | · | ·
O=c1c(Cc2ccc(Cl)cc2Cl)c(O)ccn1Cc1ccc(Cl)cc1 | -11.7% | -16.9% | 0.7% | i | -1.2%[0.365 µM] | 11.2µM* | ? | ? | ? | 23.6%
CCCCc1ccc(NC(=S)Nc2ccc(Nc3ccc(OC)cc3)cc2)cc1 | -5.8% | 1.12µM* | -8.7% | i | 1.58µM* | 8.91µM* | 23.1µM* | ? | ? | 45.9%
CCCc1nnc(SCC(=O)NC2CC2)n1C | -4.3% | 2.8% | -4.1% | i | 2.0% | -18.0% | · | · | · | ·
Cc1ccc(-c2csc(N(CCO)CCCn3c(C(F)(F)F)nc4cc(C(F)(F)F)ccc43)n2)cc1 | 1.6% | 10µM* | -11.6% | ? | ? | 7.08µM* | 20.6µM* | -25.1% | ? | -4.2%
Cc1ccccc1CNC(=O)Cn1ccc2cc(S(=O)(=O)N3CCCCC3)ccc21 | -5.2% | · | -16.3% | i | · | -25.2% | · | · | · | ·
CCn1c(CCCOc2ccc(Cl)cc2Cl)nnc1SCC(=O)Nc1cc(F)ccc1C | 0.8% | ? | 4.1% | i | -24.4% | 12.6µM* | 13µM* | ? | -16.4% | -8.8%
Cc1ccc(S(=O)(=O)Nc2cccc3cccnc23)cc1 | 5.62µM* | 1.12µM* | -34.5% | ? | 1.78µM* | 3.98µM* | 16.4µM* | -20.9% | 8.2µM* | 24.2%
CC(C)CC1Nc2ccc(C(=O)NCCCN3CCCCC3C)cc2NC1=O (configuration not stated) | 3.4% | -5.7% | 0.4% | i | 3.6% | 4.0% | · | · | · | ·
COC(CNC(=O)c1cnn2c(C)c(Cc3ccccc3)c(C)nc12)OC | -7.9% | 26.0% | -11.5% | i | 2.3% | 0.7% | · | · | · | ·
Cc1cc(Nc2ccccc2)nc(NCc2ccccc2)n1 | ? | 2.82µM* | -55.2% | i | 11.2µM* | 10µM* | 3.7% | ? | 14.6µM* | 63.2%
COc1ccc2cc(CNCCOCCOCCNCc3ccc4cc(OC)ccc4c3)ccc2c1 | ? | · | 3.98µM* | · | · | 3.16µM* | -107.7% | 20.6µM* | 4.61µM* | ?
COc1ccccc1NCc1cccn1-c1nnc(N2CCOCC2)s1 | 15.0% | · | -11.4% | i | · | -2.8% | · | · | · | ·
O=C(c1ccc(F)cc1)C(CN1CCOCC1)c1ccccc1 (configuration not stated) | ? | 5.62µM* | 17.8µM* | · | 11.2µM* | 3.55µM* | 7.31µM* | 16.4µM* | 3.66µM* | ?
Cc1[nH]c2ccccc2c1/C=N/n1cnnc1 | 2.9% | 0.9% | 1.1% | i | 2.5% | 18.3% | · | · | · | ·
CCCNC(=O)Nc1nc2ccccc2s1 | 42.9% | -35.3% | -6.5% | i | -3.9% | -14.0% | · | · | · | ·
O=C(c1ccc2c(c1)OCO2)C1CCCN(Cc2ccc(OC(F)F)cc2)C1 (configuration not stated) | · | 2.2% | -37.6% | i | -9.7% | ? | ? | ? | ? | 11.9%
COc1ccc2[nH]cc(CCNc3ncnc4ccc(-c5c(C)noc5C)cc34)c2c1 | · | -2.8% | · | · | -13.8% | · | · | · | · | ·
COc1cc(NC(=O)N2CCc3nc(Nc4cc(Cl)cc(Cl)c4)ncc3C2)cc(OC)c1OC | ? | · | -5.0% | i | · | 17.8µM* | 20.6µM* | ? | 7.31µM* | 105.8%
Cc1ccc(Cn2ncc3c(NCCN(C)C)ncnc32)cc1 | · | 0.0% | -12.3% | i | 3.7% | -5.9% | · | · | · | ·
Cc1cc(N/N=C/c2ccc(N(C)C)cc2)nc(NCc2ccccc2)n1 | -26.6% | -27.9% | -51.1% | i | -3.2% | ? | · | · | · | ·
CCOc1ccc(-n2c(=O)c3c4c(sc3n(CC(=O)Nc3cccc(C(F)(F)F)c3)c2=O)CCCCC4)cc1 | 4.1% | · | 3.5% | i | · | -13.4% | · | · | · | ·
COC(C(=O)Nc1ccc(F)cc1)c1ccccc1 (configuration not stated) | -6.2% | 42.6% | 3.9% | i | -1.9% | -1.9% | · | · | · | ·
COC(=O)CCCCC(CCSS/C(CCO)=C(\C)N(C=O)Cc1cnc(C)nc1N)SC(C)=O (configuration not stated) | 2.9% | · | · | i | · | · | · | · | · | ·
